Assay [1] is described as follows: APR_HepG2_CellLoss_72hr: Apredica 72-hour HepG2 Assay for Cell Loss (AID 2282915). The note with it: high-content imaging. In short, it runs like this: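 HepG2 cells exposed 72 h to compound at 0.39–200 uM (10 concentrations, duplicate) in 0.5% DMSO. Fixed with 3.7% formaldehyde and Hoechst 33342-stained. Imaged at 20x; nuclear count gives cell number, fitted bidirectionally versus DMSO.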

Assay [2] can be described thus: APR_HepG2_P-H2AX_72hr: Apredica 72-hour HepG2 Assay for H2AX Phosphorylation (AID 2282916).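 Further: phospho-histone H2A.x immunostain intensity per cell marking DNA damage.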 To be noted: imaging, actives raise or lower the signal. In a few lines: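 Phospho-histone H2A.x immunofluorescence, multiplexed with Hoechst and c-Jun, quantified by high-content imaging. Compounds applied to HepG2 for 72 h across ten concentrations (0.39–200 uM, 0.5% DMSO), in duplicate; DMSO baseline.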

A short description of assay [3]: APR_HepG2_MitoMembPot_72hr: Apredica 72-hour HepG2 Assay for Mitochondrial Membrane Potential (AID 2282917). To be noted: imaging, actives raise or lower the signal. In short, it runs like this:
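HepG2 cells dosed 72 hr with compound at 0.39–200 uM in duplicate, 0.5% v/v DMSO final. Mitochondria stained with 250 nM MitoTracker Red CMXRos for 30 min before formaldehyde fixation, imaged by high-content fluorescence; bidirectional fit versus DMSO.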

The nature of assay [4]: APR_HepG2_MitoticArrest_72hr: Apredica 72-hour HepG2 Assay for Mitotic Arrest (AID 2282918). To be noted: high-content imaging, actives raise or lower the signal. In a few lines: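 HepG2, 72 hr exposure, 0.39–200 uM in duplicate, 0.5% v/v DMSO final. Formaldehyde-fixed, Triton-permeabilized, anti-phospho-histone H3/FITC plus Hoechst. ArrayScan imaging at 20x; curves fit bidirectionally against DMSO baseline.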

Assay [5] can be described thus: APR_HepG2_MicrotubuleCSK_72hr: Apredica 72-hour HepG2 Assay for Microtubule CSK Stabilty (AID 2282919). The note with it: HepG2 microtubule cytoskeleton, high-content imaging, actives raise or lower the signal. In a few lines: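 HepG2, 72 hr cmpd exposure, 0.39–200 uM (10 pts, duplicate), 0.5% DMSO. 3.7% formaldehyde fix, 0.5% Triton perm, anti-alpha-tubulin/Cy5 plus Hoechst. HCS fluorescence intensity; bidirectional fit vs DMSO baseline; taxol as positive control.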

The nature of assay [6]: APR_HepG2_P-H2AX_24hr: Apredica 24-hour HepG2 Assay for H2AX Phosphorylation (AID 2282920). The note with it: high-content imaging, actives raise or lower the signal. In short, it runs like this: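 HCS fluorescence imaging of phospho-H2A.x immunostain (with Hoechst 33342 nuclear counterstain) in HepG2 after 24 hr compound exposure; 10 concentrations, 0.39–200 uM, duplicate wells, 0.5% v/v DMSO. Gain or loss of signal fitted relative to DMSO baseline.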

The nature of assay [7]: APR_HepG2_StressKinase_72hr: Apredica 72-hour HepG2 Assay for Stress Kinase (AID 2282921). The note with it: HepG2 stress kinase (phospho-c-Jun) imaging, actives raise or lower the signal. In short, it runs like this:
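Stress kinase signal is phospho-c-Jun immunofluorescence (1:500 primary, Cy3 secondary) in fixed, permeabilized human HepG2 cells imaged at 20x. Exposure lasted 72 hr over ten concentrations from 0.39 to 200 uM, 0.5% DMSO, in duplicate. Bidirectional fit versus DMSO.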

Assay [8] can be described thus: APR_HepG2_StressKinase_24hr: Apredica 24-hour HepG2 Assay for Stress Kinase (AID 2282922). To be noted: HepG2 stress kinase (phospho-c-Jun) imaging, actives raise or lower the signal. In short, it runs like this:
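Read-out: phospho-c-Jun immunofluorescence (Cy3 secondary) quantified by high-content imaging at 20x, nuclei defined by Hoechst 33342. Human HepG2 liver cells dosed 24 hr, 0.39–200 uM, DMSO 0.5% v/v; gain or loss of signal fitted relative to DMSO.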

Assay [9] in a line: APR_HepG2_MitoMass_72hr: Apredica 72-hour HepG2 Assay for Mitochondrial Mass (AID 2282924).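 Further: MitoTracker Red CMXRos stain intensity per cell imaged as mitochondrial mass.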 The note with it: high-content imaging, actives raise or lower the signal. In a few lines: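 Read-out: MitoTracker Red fluorescence intensity from automated imaging (20x, six fields per well) in human HepG2 liver cells. Dosing ran 72 hr, 0.39–200 uM, 0.5% DMSO; bidirectional curve fitting versus DMSO baseline.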

Assay [10] in a line: APR_HepG2_NuclearSize_72hr: Apredica 72-hour HepG2 Assay for Nuclear Size (AID 2282925). To be noted: high-content imaging, actives raise or lower the signal. In short, it runs like this:
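Read-out: nuclear diameter from Hoechst 33342 images (ArrayScan, 20x, six fields/well), via cell-cycle image analysis. HepG2 were dosed 0.39–200 uM for 72 hr in 0.5% DMSO. Bidirectional fit relative to DMSO.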

Assay [11] in a line: ATG_CRE_CIS: Attagene CIS-FACTORIAL HepG2 Assay for human cAMP Responsive Element (CRE) binding protein 3 (AID 2282926). To be noted: HepG2 CRE cis-reporter, Attagene multiplexed mRNA; actives raise or lower the signal. In short, it runs like this: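 Readout: fluorescently labelled reporter transcripts resolved by capillary electrophoresis after RT-PCR, taken 24 h post-dosing in transfected HepG2. Endogenous transcription factor activity drives each cis-element reporter; gain or loss of signal fitted relative to DMSO control.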

Assay [12] can be described thus: ATG_CMV_CIS: Attagene CIS-FACTORIAL HepG2 Assay for human CMV (Internal Marker) (AID 2282928).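 Further: endpoint acts as a background internal control marker rather than a target.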 The note with it: HepG2 CMV promoter reporter, transcription factor profiling; actives raise or lower the signal. In short, it runs like this: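 Fluorescence intensity of RT-PCR-derived reporter fragments, resolved by capillary electrophoresis, gives the signal. HepG2 liver cells bearing transfected cis-element reporters were treated 24 h; activity in either direction was fit relative to DMSO-treated controls.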

A short description of assay [13]: ATG_DR4_LXR_CIS: Attagene CIS-FACTORIAL HepG2 Assay for human Liver X Receptor (LXR), DR4 submotif (AID 2282929). To be noted: HepG2 Attagene DR4 cis-reporter, mRNA transcription; actives raise or lower the signal. In a few lines:
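The endpoint is DR4-element-driven reporter transcripts after 24 h chemical exposure of transfected HepG2 cells. These were measured via RT-PCR and capillary electrophoresis, and gain or loss of signal was fitted relative to DMSO controls.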

Assay [14] can be described thus: ATG_AP_1_CIS: Attagene CIS-FACTORIAL HepG2 Assay for human Activator Protein 1 (AP-1) (AID 2282931). To be noted: HepG2 Attagene cis-factorial AP-1 reporter mRNA; actives raise or lower the signal. In a few lines: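 Readout is reporter transcript level from endogenous transcription factor activity, quantified by RT-PCR with fluorescent primer extension and capillary electrophoresis. Transiently transfected HepG2 cells, 24 h exposure. Curves fitted both directions versus DMSO.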

Assay [15] can be described thus: ATG_AP_2_CIS: Attagene CIS-FACTORIAL HepG2 Assay for human Activator Protein 2 (AP-2) (AID 2282932). To be noted: HepG2 AP-2 cis-reporter, Attagene transcription factor profiling; actives raise or lower the signal. In a few lines: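 Liver-derived HepG2 line, cis-reporter system measuring endogenous factors; 24 h dosing; reporter mRNA detected by fluorescent RT-PCR and capillary electrophoresis.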

A short description of assay [16]: ATG_BRE_CIS: Attagene CIS-FACTORIAL HepG2 Assay for human Bone Morphogenetic Protein (BMP) Response Element (BRE) (AID 2282933). The note with it: HepG2 BMP response element reporter, Attagene transcription factor profiling; actives raise or lower the signal. In short, it runs like this:
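A HepG2 multiplex reporter system measured inducible reporter mRNA 24 h post-dosing. Detection: RT-PCR, 6-FAM primer extension, HpaI digestion, capillary electrophoresis. Activity fitted bidirectionally relative to DMSO.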

Assay [17] has as its target Retinoic acid receptor alpha (Homo sapiens) (UniProt P10276). Briefly: ATG_DR5_RAR_CIS: Attagene CIS-FACTORIAL HepG2 Assay for human Retinoic Acid Receptor Alpha (RARE), DR5 submotif (AID 2282934).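 On AC50: reporter responds to endogenous RAR alpha beta and gamma in HepG2 not RARA alone.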 The note with it: HepG2 Attagene cis-factorial RARE DR5 reporter, mRNA; actives raise or lower the signal. In short, it runs like this:
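After 24 h of chemical exposure, transiently transfected HepG2 cells were lysed for total RNA; the DR5-regulated reporter transcript was quantified via RT-PCR and capillary electrophoresis, with activity fitted bidirectionally against DMSO.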

Assay [18] deals with CCAAT/enhancer-binding protein beta (Homo sapiens) (UniProt P17676). Briefly: ATG_C_EBP_CIS: Attagene CIS-FACTORIAL HepG2 Assay for human CCAAT/Enhancer Binding Protein (C/EBP) beta (AID 2282927). To be noted: HepG2 Attagene cis-factorial transcription factor reporter; actives raise or lower the signal. In a few lines: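 HepG2, transient MRTU transfection, 24 h treatment. RT-PCR plus CE fluorescence; DMSO negative control, bidirectional fit.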

The target of assay [19] is Aryl hydrocarbon receptor (Homo sapiens) (UniProt P35869). Briefly: ATG_Ahr_CIS: Attagene CIS-FACTORIAL HepG2 Assay for human Aryl Hydrocarbon Receptor (Ahr) (AID 2282930). The note with it: HepG2 AhR cis-factorial reporter transcription; actives raise or lower the signal. In a few lines: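 Endogenous factor activity is tracked through cis-promoter reporter units transfected into HepG2 cells. Transcript levels at 24 h are read by fluorescent RT-PCR and capillary electrophoresis, with activity in either direction scored relative to DMSO.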

Assay [20] is described as follows: APR_HepG2_p53Act_72hr: Apredica 72-hour HepG2 Assay for p53 Activation (AID 2282923).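 Further: average cellular p53 protein immunofluorescence intensity in HepG2 cells.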 To be noted: high-content imaging, actives raise or lower the signal. In short, it runs like this:
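After 72 h with compound (ten points, 0.39 to 200 uM, final DMSO 0.5% v/v), fixed HepG2 cells were labelled with sheep anti-p53 and Hoechst 33342 and imaged; gain or loss versus DMSO scored.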

Activity calls are given as the source filed them. How the source made its calls: active means hit-call score of the fitted dose curve at least 0.9, where 1 is the maximum; inactive means score below 0.9.

Chain of Aryl hydrocarbon receptor (Homo sapiens) (P35869 whole entry, looked up): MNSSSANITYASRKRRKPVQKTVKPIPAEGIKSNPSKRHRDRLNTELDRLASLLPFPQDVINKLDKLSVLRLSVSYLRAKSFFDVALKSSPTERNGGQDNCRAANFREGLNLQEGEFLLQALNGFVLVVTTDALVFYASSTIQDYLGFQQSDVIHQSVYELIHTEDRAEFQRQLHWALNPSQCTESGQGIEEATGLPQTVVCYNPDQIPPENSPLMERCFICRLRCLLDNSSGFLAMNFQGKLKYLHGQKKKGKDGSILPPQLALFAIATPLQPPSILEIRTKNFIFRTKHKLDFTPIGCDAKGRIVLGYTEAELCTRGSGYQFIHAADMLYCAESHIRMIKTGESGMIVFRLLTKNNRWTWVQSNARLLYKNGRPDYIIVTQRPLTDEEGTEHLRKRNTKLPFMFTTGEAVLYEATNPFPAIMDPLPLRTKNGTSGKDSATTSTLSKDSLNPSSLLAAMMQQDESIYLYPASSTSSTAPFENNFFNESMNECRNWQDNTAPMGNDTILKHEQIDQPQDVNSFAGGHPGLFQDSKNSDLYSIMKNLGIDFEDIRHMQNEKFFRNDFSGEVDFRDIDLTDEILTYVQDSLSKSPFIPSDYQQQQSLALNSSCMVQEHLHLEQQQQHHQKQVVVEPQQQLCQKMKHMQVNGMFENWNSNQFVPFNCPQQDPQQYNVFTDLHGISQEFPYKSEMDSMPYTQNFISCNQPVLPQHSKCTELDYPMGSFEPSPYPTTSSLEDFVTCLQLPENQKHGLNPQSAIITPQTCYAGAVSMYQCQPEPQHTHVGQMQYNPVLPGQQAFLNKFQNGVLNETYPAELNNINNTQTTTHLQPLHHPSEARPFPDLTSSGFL
Chain of Retinoic acid receptor alpha (Homo sapiens) (P10276 whole entry, looked up): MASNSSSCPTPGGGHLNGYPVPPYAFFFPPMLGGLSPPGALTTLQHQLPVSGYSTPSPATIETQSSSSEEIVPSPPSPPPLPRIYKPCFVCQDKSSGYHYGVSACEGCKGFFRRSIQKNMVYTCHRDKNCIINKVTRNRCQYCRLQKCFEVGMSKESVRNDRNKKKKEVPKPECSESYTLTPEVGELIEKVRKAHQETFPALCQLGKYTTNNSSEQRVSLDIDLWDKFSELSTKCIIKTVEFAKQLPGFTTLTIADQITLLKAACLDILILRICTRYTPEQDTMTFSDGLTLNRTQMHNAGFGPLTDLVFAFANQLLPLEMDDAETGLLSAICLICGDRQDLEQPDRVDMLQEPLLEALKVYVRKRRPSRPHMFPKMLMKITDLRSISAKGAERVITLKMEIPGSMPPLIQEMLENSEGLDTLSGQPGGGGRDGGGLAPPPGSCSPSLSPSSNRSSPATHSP
Chain of CCAAT/enhancer-binding protein beta (Homo sapiens) (P17676 whole entry, looked up): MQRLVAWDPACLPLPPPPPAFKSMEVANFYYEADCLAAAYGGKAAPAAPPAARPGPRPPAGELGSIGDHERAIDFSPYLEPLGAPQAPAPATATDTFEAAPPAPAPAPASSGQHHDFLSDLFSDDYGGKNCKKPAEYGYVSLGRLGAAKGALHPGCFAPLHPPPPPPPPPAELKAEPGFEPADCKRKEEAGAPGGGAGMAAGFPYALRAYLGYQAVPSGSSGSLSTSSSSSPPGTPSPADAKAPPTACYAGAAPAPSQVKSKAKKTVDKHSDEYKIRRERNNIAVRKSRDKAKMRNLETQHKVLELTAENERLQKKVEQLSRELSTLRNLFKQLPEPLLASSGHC

In general, AC50 refers to the concentration giving half of the maximal activity seen. Consider `OC(c1ccc(Cl)cc1)(c1ccc(Cl)cc1)C(Cl)(Cl)Cl`, for which the AC50 in assay [1] is 32.2 µM (active); in assay [5] it was 32.2 µM (active); in assay [6] it was 68.8 µM (active); in assay [8], 107 µM (active). For the same compound, the compound was called inactive in [2], in [3], in [4], in assay [7], in assay [9] and in assay [10]. Moreover, the outcome in assay [11], in assay [12], in assay [13], in [14], in assay [15] and in [16] was inactive. Further, the call in [17] was inactive.
In the case of `O=C1C2CC=CCC2C(=O)N1SC(Cl)(Cl)Cl` (configuration not stated), the AC50 is 100 µM (active) in assay [1], 88.1 µM (active) in assay [2], 100 µM (active) in assay [4] and 45.2 µM (active) in assay [6]. In addition, the call in assay [3], in [5], in assay [7], in assay [9], in [11] and in assay [18] was inactive. For the same compound, the call in assay [12], in [13], in assay [19], in [14], in assay [15] and in assay [16] was inactive. For the same compound, in assay [17], the compound was classed as inactive.
On to `CC1(C)C(C(=O)OC(C#N)c2cccc(Oc3ccccc3)c2)C1(C)C` (configuration not stated), for which the AC50 in assay [1] is 70.3 µM (active); in [13] it was 14.3 µM (active); in [17], 3.62 µM (active). The compound was classed as inactive in assay [2], in assay [3], in assay [4], in [6], in assay [7] and in assay [8]. Also, the result in assay [20], in assay [9], in assay [11], in assay [18], in assay [12] and in assay [19] was inactive. Besides, the result in assay [14] and in assay [16] was inactive.
Regarding `CCOP(=O)(OCC)Oc1nc(Cl)c(Cl)cc1Cl`, the call in assay [1], in assay [2], in assay [3], in assay [4], in assay [5] and in assay [6] was inactive. For the same compound, the compound was classed as inactive in [7], in assay [8], in assay [20], in assay [9], in [11] and in assay [13]. Moreover, the call in [19], in assay [14], in [16] and in [17] was inactive. Further, in [12], the AC50 is 19.6 µM (active).
With `N#CN=C1SCCN1Cc1ccc(Cl)nc1`, the call in [1], in [2], in [4], in assay [5], in assay [6] and in assay [7] was inactive. For the same compound, the call in assay [8], in assay [20], in assay [9], in [11], in assay [12] and in assay [13] was inactive. Moreover, the compound was classed as inactive in [19], in assay [14], in [15], in [16] and in [17].
As to `CN/C(=N\[N+](=O)[O-])NCc1cnc(Cl)s1`, the outcome in assay [1], in assay [2], in assay [3], in assay [4], in [5] and in [6] was inactive. The compound was called inactive in [7], in assay [9], in assay [11], in assay [12], in [13] and in assay [19]. Also, the call in assay [14], in assay [15], in assay [16] and in [17] was inactive.
For the compound `Nc1cnn(-c2ccccc2)c(=O)c1Cl`, the compound was called inactive in assay [1], in assay [2], in assay [3], in [4], in assay [5] and in assay [6]. For the same compound, the outcome in assay [7], in [8], in assay [9], in [10], in assay [11] and in assay [12] was inactive. Besides, the compound was classed as inactive in assay [13], in assay [14] and in [16]. In assay [19], the concentration at half-maximal activity (AC50) is 50 µM (active).
